# Measured values reported in the supplement of paper PMC3545927.
# The other results are listed elsewhere or left out. The true hit rate is not given.
# Target: furin, P09958
# Test: furin cleavage Z-score vs untreated control; higher = more cleavage, active = 3.5 or more, inactive = 1 or less, 8 variable residues between constant flanks
# Procedure: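 Multiplexed peptide-cDNA fusion cleavage assay. 8-mer variable peptides flanked by constant Cys-Ala (N-term) and Ala-Gly-Asn-Ala-Ser-Ala-Ser-Ala (C-term) and conjugated to a cDNA oligonucleotide were bead-immobilised via the N-terminus. They were treated with purified furin at a 1:10 enzyme:substrate ratio in 50 mM HEPES pH 7.5, 1 mM CaCl2, 100 mM NaCl for 7.5, 15 or 30 min. Released cDNA was counted by next-generation sequencing, and log counts versus no-furin controls were lowess-adjusted and converted to robust Z-scores.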
# Sequence of furin, P09958 (P09958 whole entry): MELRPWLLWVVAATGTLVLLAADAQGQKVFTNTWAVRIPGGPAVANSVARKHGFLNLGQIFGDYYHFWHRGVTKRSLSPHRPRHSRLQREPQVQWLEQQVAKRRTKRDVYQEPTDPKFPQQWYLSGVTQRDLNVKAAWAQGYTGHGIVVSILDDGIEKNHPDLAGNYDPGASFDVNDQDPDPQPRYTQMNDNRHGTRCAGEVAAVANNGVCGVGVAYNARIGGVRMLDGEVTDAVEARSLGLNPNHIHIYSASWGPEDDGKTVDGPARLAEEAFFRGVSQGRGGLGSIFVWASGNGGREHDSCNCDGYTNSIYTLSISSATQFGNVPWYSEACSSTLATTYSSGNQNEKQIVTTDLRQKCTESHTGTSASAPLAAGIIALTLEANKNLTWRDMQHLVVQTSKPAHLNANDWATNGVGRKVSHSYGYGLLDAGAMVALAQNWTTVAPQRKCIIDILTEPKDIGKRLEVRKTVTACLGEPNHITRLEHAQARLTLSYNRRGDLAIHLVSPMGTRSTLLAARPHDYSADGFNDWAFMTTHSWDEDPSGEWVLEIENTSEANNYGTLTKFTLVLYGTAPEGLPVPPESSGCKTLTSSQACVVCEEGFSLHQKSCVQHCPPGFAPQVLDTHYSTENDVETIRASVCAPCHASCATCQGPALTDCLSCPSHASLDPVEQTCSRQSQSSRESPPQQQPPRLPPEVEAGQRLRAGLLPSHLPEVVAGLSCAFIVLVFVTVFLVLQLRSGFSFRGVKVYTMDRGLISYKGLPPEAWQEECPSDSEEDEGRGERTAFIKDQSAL
Sequence,furin cleavage Z-score (7.5 min),furin cleavage Z-score (15 min),furin cleavage Z-score (30 min)
CARHLIFCHSAGNASASA [HC855],-0.853 (inactive),0.266 (inactive),0.481 (inactive)
CARFWRKTRSAGNASASA [FS-1396],13 (active),13.8 (active),10.1 (active)
CARHMRMTRSAGNASASA [FS-857],13.4 (active),13.6 (active),9.7 (active)
CARMWRKTRSAGNASASA [FS-955],13.5 (active),13.7 (active),10.7 (active)
CADSGRAYLPAGNASASA [FS-2629],-0.794 (inactive),-0.681 (inactive),-1.79 (inactive)
CADSGRKTRSAGNASASA [FS-760],9.82 (active),12.7 (active),9.11 (active)
CARIVGPRTCAGNASASA [HC1183],0.967 (inactive),-0.921 (inactive),-0.233 (inactive)
CAYVPCHRPSAGNASASA [HC2309],1.57,-0.807 (inactive),0.069 (inactive)
CAPQAILDMIAGNASASA [HC331],-0.162 (inactive),-2.41 (inactive),-1.52 (inactive)
CAKWVPGAVYAGNASASA [HC551],-1.17 (inactive),-1.76 (inactive),-0.384 (inactive)
CAMEESSQHLAGNASASA [HC15],0.403 (inactive),2.52,1.06
CADQEVVTSTAGNASASA [HC2302],-0.902 (inactive),-1.54 (inactive),-1.12 (inactive)
CARMWRKNRSAGNASASA [FS-954],7.39 (active),10 (active),7.6 (active)
CAFQARLTRSAGNASASA [FS-158],10.8 (active),11.5 (active),9.98 (active)
CAMPECSQHLAGNASASA [HC1699],-0.692 (inactive),-0.28 (inactive),-0.904 (inactive)
CADQDLVGWPAGNASASA [HC713],-0.0765 (inactive),-0.565 (inactive),0.238 (inactive)
CARTKRELENAGNASASA [FS-1935],14.2 (active),14.2 (active),11.6 (active)
CARDKRALKQAGNASASA [FS-1690],5.74 (active),8.75 (active),8.98 (active)

Sequence,furin cleavage Z-score (7.5 min),furin cleavage Z-score (15 min),furin cleavage Z-score (30 min)
CAITRVESENAGNASASA [HC1281],-1.51 (inactive),-1.29 (inactive),0.308 (inactive)
CARSKRALKQAGNASASA [FS-2604],8.45 (active),11.8 (active),8.31 (active)
CARSKKDFEAAGNASASA [FS-2458],0.38 (inactive),-0.117 (inactive),-0.363 (inactive)
CARSKRAAPAAGNASASA [FS-2603],11.1 (active),9.91 (active),8.19 (active)
CAQAEAALENAGNASASA [HC532],0.288 (inactive),-0.4 (inactive),-1.4 (inactive)
CAMEECGQHLAGNASASA [HC22],0.622 (inactive),0.186 (inactive),1.5
CARAAICGKYAGNASASA [HC1629],-0.897 (inactive),-0.988 (inactive),-0.655 (inactive)
CARSKRRKYVAGNASASA [FS-3170],-1.22 (inactive),-0.271 (inactive),0.492 (inactive)
CARDKKSLLQAGNASASA [FS-2133],0.497 (inactive),0.302 (inactive),-0.611 (inactive)
CARDKRSALQAGNASASA [FS-1945],8.56 (active),10.4 (active),8.42 (active)
CARSYRYALQAGNASASA [FS-3101],2.16,-0.873 (inactive),-0.277 (inactive)
CARSKRKKEVAGNASASA [FS-2304],1.21,-0.317 (inactive),-0.337 (inactive)
CARSKRAQTQAGNASASA [FS-2807],3.83 (active),4.65 (active),3.76 (active)
CARSKRASYVAGNASASA [FS-2808],5.25 (active),9.12 (active),8.21 (active)
CARSKRREMQAGNASASA [FS-3207],0.975 (inactive),0.582 (inactive),0.62 (inactive)
CARDKRWVKYAGNASASA [FS-2652],0.63 (inactive),2.15,6.84 (active)
CARDKRLAYSAGNASASA [FS-3217],-0.235 (inactive),-0.255 (inactive),0.271 (inactive)
